Test results from PubChem BioAssay (NCI).
About 83,000 compounds went through this panel and 20% of them were active in at least one assay; those are over-represented in the sample as a whole.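 Each cell line was grown in a 96-well plate and treated with one concentration of compound for 48 hours. Values below 10 were considered active.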 Values without a mark were called inactive. Calls of active or inactive are those of the source.

tested on: UACC-62 melanoma; test: NCI-60 one-dose screen, 48 h (100 = growth as untreated, 0 = no growth, -100 = all killed); settings: 10 µM unless noted

Compound | growth
CCOC(=O)c1cc2c(n1Cc1ccccc1OC)-c1oncc1CCC2 | 26.5%
COc1cc(/C=C2\CN(C)C/C(=C\c3cc(CN4CCCC4)c(O)c(OC)c3)C2=O)cc(CN2CCCC2)c1O | 81.7%
COc1c(B(O)O)cccc1-c1nc2ccc3[nH]ncc3c2c2c1C1CCC2C1 (centres undefined) | 70.3%
COc1cc(OC)cc(N2C(=O)N(Cc3ccc(C(C)(C)C)cc3)c3ccccc3S2(=O)=O)c1 | 90.6%
C[C@@H](C(=O)NCCCC#Cc1cnc(Nc2ccc(C#N)cc2)nc1NC1CC1)N(C)C(=O)/C=C/CN(C)C | 52.2%
NCCNc1nc2ccccc2c2c(=O)c3cc(F)cc(Cl)c3sc12 | 44.8%
c1ccc2cc3c(Nc4ccc(N5CCOCC5)cc4)ccnc3cc2c1 | 95.6%
O=C(Cn1cc(COc2ncnc3c2cnn3-c2ccccc2)nn1)Nc1ccccn1 | 80.8%
CNCCNc1nc2ccccc2c2c(=O)c3cccc(C)c3sc12 | 42%
Cn1nc(C(C)(C)C)cc1NC(=O)Cc1ccc(/C=C2\C(=O)Nc3ccccc32)cc1 | 41%

tested on: LOX IMVI melanoma; test: as above; settings: 10 µM unless noted

Compound | growth
CNC(=O)c1cc(Oc2ccc(CC(=O)Nc3cc(C(C)(C)C)cn3C)cc2)ccn1 | 67%
COc1ccccc1C(=O)O/N=C(\N)Cc1cccc2ccccc12 | 70.6%
COc1cc(/C=C2\CN(C)C/C(=C\c3cc(CN4CCOCC4)c(O)c(OC)c3)C2=O)cc(CN2CCOCC2)c1O | 11.7%
O=C1c2ccc3c4c(ccc(c24)C(=O)N1CCCCO)C(=O)N(CCCCO)C3=O | 59.9%
COc1ccc(-c2cc(=O)c3c(OC)c4ccoc4c(/C=C/C=O)c3o2)cc1 | -11.8% (active)
COc1ccc2occ(C3=C(c4c[nH]c5ccccc45)C(=O)NC3=O)c2c1 | 44.9%
CCCC(=O)CC(C)=O.CCCC(=O)CC(C)=O.[Cu] | 86.5%
O=C(Nc1ccc(N2CCNCC2)cc1)c1[nH]ncc1Nc1cc(C2CC2)ncn1 | 36.1%
Nc1ccc(-c2nc3cc(Oc4ccc(Oc5ccc6[nH]c(-c7ccc(N)cc7)nc6c5)cc4)ccc3[nH]2)cc1 | 99.2%
Oc1c(CN2CCN(c3ccccc3F)CC2)cc(Br)c2cccnc12 | -8.44% (active)
CC(=Nc1ccccc1)C1=C(O)C(Cc2ccc(F)cc2)NC1=O (centres undefined) | 36.2%
NCCOc1ncccc1/C=C1\c2ccccc2-c2ccc(F)cc21 | -11.5% (active)
CCOC(=O)C1=C(C)N=c2s/c(=C\c3cc(Cl)ccc3O)c(=O)n2C1c1ccc(OC)cc1 (centres undefined) | 95.2%
CCCCC(O)(c1ccc(Cl)cc1)C(CN1CCOCC1)c1ccc(Cl)cc1 (centres undefined) | 33.9%
O=C(/C=C/c1ccc(C(F)(F)F)cc1)c1ccc(Nc2nc(NCCO)nc(Nc3ccc(Cl)cc3)n2)cc1 | 0.53% (active)
OC(c1ccccc1)c1nnc(SCc2ccccc2)n1Cc1ccccc1 (centres undefined) | 98.7%
CCOC(=O)c1cnc2ccc(Cl)cc2c1NCCCN(C)C | 1.24% (active)
CC(=O)c1ccc(Cc2ccc(C(C)=O)s2)s1 | 93.7%
CCCCC1CCc2cccc3c(SCC(=O)N(C)c4ccc(Cl)cc4)cc[n+]1c23 (centres undefined) | 99.7%
CCN1C(=O)N(CC)C2C1NN=c1s/c(=C3\C(=O)N(C(C)C)c4ccccc43)c(=O)n12 (centres undefined) | 20.7%

Compound | growth
Cc1ccc2cccc(Oc3ccc(Nc4ncnc5onc(-c6ccccc6)c45)cc3)c2n1 | 56.5%
O=C(NC1C(O)OC(CO)C(O)C1O)NS(=O)(=O)c1ccc(Cl)cc1 (centres undefined) | 101%
O=C(Cc1ccccc1)NC(c1ccc(Cl)cc1)c1c(O)ccc2ccccc12 (centres undefined) | 10.4%
CC(=O)c1ccc2oc(=O)n(Cc3ccc(C#N)cc3)c(=O)c2c1 | 97.8%
O=C(O)CCC(=O)c1ccc(C2CCCCCC2)cc1 | 99%
COc1ccc(Cn2c(Br)c3c(c2-c2cc(OC)c(OC)c(OC)c2)CCc2sc(NC(=O)c4ccc(OC)cc4)nc2-3)cc1 | 92.5%
O=c1c2cc(F)ccc2sc2c(Nc3ccncc3)nc3ccccc3c12 | -66.7% (active)
N#Cc1c(N)nc2c(c1N)C(c1ccc(F)cc1)c1ccc(N)cc1O2 (centres undefined) | 110%
CC(=S)NC(=O)C(=O)/C=C1/NC(=O)C(=O)S1 | 99.7%
CCOC(=O)c1cc2c(n1Cc1ccccc1OC)-c1oncc1CCC2 | 45.5%
COc1cc(/C=C2\CN(C)C/C(=C\c3cc(CN4CCCC4)c(O)c(OC)c3)C2=O)cc(CN2CCCC2)c1O | 26.3%
COc1c(B(O)O)cccc1-c1nc2ccc3[nH]ncc3c2c2c1C1CCC2C1 (centres undefined) | 52%
COc1cc(OC)cc(N2C(=O)N(Cc3ccc(C(C)(C)C)cc3)c3ccccc3S2(=O)=O)c1 | 85.1%
C[C@@H](C(=O)NCCCC#Cc1cnc(Nc2ccc(C#N)cc2)nc1NC1CC1)N(C)C(=O)/C=C/CN(C)C | 49%
NCCNc1nc2ccccc2c2c(=O)c3cc(F)cc(Cl)c3sc12 | -92.1% (active)
c1ccc2cc3c(Nc4ccc(N5CCOCC5)cc4)ccnc3cc2c1 | 96.6%
O=C(Cn1cc(COc2ncnc3c2cnn3-c2ccccc2)nn1)Nc1ccccn1 | 93.8%
CNCCNc1nc2ccccc2c2c(=O)c3cccc(C)c3sc12 | -85.6% (active)
Cn1nc(C(C)(C)C)cc1NC(=O)Cc1ccc(/C=C2\C(=O)Nc3ccccc32)cc1 | 53.8%
